Compound activity (PubChem BioAssay)
MARV entry inh = inhibitors of Marburg virus binding or cell entry; Potency, µM (top dose mostly 37.8 µM), actives largely listed as inhibitors; AID 540276; Marburg virus pseudotyped entry inhibition, cell reporter; 300,000 tested, 1.8% active; calls by dose curve; tested in HEK293 cells
VACV mCherry inh = inhibitors of vaccinia virus infection (mCherry reporter signal) | Vaccinia virus mCherry reporter infection, fluorescence | Potency, µM (titrated, usually from 36.5 µM), most hits filed as inhibitors | 310,000 tested, 0.63% active | AID 720579; calls by dose curve; tested in A549 cells; further: nearly all actives have a fitted effect of over 35% in size
HCMV inh = blocks human cytomegalovirus replication; 410,000 tested, 4.5% active; activity change, negative = inhibition, % at 57.5 µM; HFF cells, HCMV-luciferase reporter, 72 h; stronger effect = lower value; in the data active means activity change below about -60%; inconclusive means no clear call, values can overlap the other calls; inactive means above about -39%
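After 16 h attachment at 37C, HFF cells received test compound and HCMV-luciferase (1 PFU/cell); reporter luminescence read 72 h later, data normalized against buffer-only and known inhibitor Salinomycin.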
HCV inh = inhibitors of hepatitis C virus infection; 340,000 tested, 3.4% active; Huh7.5.1 HCVcc-Cre infection, luciferase reporter, 44 h; Potency, µM (doses to about 41.8 µM), usual class: inhibitors; active means well fitted inhibition curve with a large enough effect; inconclusive means small, poorly fitted or top-dose-only effect, or another doubt; inactive means no such curve, though single readings can be large or run the other way
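Seed cells (1,000/well) for 4 h; treat with compound and infect with HCVcc-Cre, moi about 0.5. Incubate 44 h, then detect luciferase activity.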
LASV entry inh = Lassa virus entry inhibition; Lassa virus pseudotype entry inhibition, cell reporter; Potency, µM (top dose mostly 37.9 µM), most hits filed as inhibitors; 300,000 tested, 1.2% active; AID 540256; calls by dose curve; tested in HEK293 cells; further: nearly all actives have a fitted effect of over 50% in size
VACV Venus inh = inhibitors of vaccinia virus (Venus reporter); Vaccinia virus Venus reporter expression, fluorescence; Potency, µM (highest dose often 36.5 µM), hits mostly inhibitors; 330,000 tested, 0.46% active; calls by dose curve; tested in A549 cells; further: nearly all actives have a fitted effect of over 30% in size
Numbers stand for hits; 0 = inactive; ? = inconclusive; - = no result shown; ! = a repeat was not active; [ ] = dose if it differs, or a comment. The list is not random: actives were taken first. Their share in the collection is about 7.8%.

SMILES	MARV entry inh	VACV mCherry inh	HCMV inh	HCV inh	LASV entry inh	VACV Venus inh
CC(Sc1ncnc2sccc12)C(=O)Nc1ccc(C(N)=O)cc1 (stereo not drawn)	-	-	0	0	-	-
Cc1ccc2nc(Nc3nc(-c4ccccc4)cc(=O)[nH]3)nc(C)c2c1	?	-	-67.3	?	0	?
Cc1ccc(Cn2ccc(NC(=O)c3cc4nc(-c5ccco5)cc(C(F)(F)F)n4n3)n2)cc1	0	-	0	0	0	-
CC(=O)Nc1ccc(C2Nc3cc(C)c(C)cc3NC3=C2C(=O)CC(C)(C)C3)cc1 (stereo not drawn)	-	-	0	0	-	-
O=C(Nc1cc(F)ccc1F)N1CCN(c2ccnc3cc(Cl)ccc23)CC1	-	-	-83.5	11.2µM	-	-
CCN1CCN(Cc2c(O)ccc3c(=O)c(Oc4ccccc4C(C)C)c(C(F)(F)F)oc23)CC1	0	0	0	-	0	0
CC(=O)N1CCN(c2ccccc2NC(=O)COc2ccc(Cl)cc2Cl)CC1	?	-	0	?	0	0
COc1ccc(Cn2c(C(=O)O)c(CNCc3ccc(SC)cc3)c3ccc(OC)cc32)cc1	-	0	-91	-	?	?
O=C(NCc1ccc2c(c1)OCO2)c1ccccc1Cl	0	0	0	0	0	0
N#Cc1ccc(S(=O)(=O)N[C@H]2CC[C@@]34CCCN3C(=O)CCC[C@H]4[C@H]2Cc2ccccc2)cc1	-	-	0	-	-	-
Cc1cccn2c(=O)c3cc(C(=O)NCc4ccco4)c(=N)n(C4CCCC4)c3nc12	?	0	0	6.3µM	0	0
Cc1onc(-c2c(Cl)cccc2Cl)c1C(=O)c1c[nH]c(C(=O)NCC2CCCO2)c1 (stereo not drawn)	?	0	0	11µM	8.9µM	0
Cc1ccc(F)cc1NC(=O)N1CCN(c2ccnc3cc(Cl)ccc23)CC1	-	-	-68.7	3.55µM	-	-
COc1ccc(OCC(=O)N2CCN(C(=O)c3cccc(OC)c3)CC2)cc1	0	0	0	-	?	0
C=CCn1c(C)cc(C(=O)CSc2nc3ccccc3o2)c1C	13µM	-	?	22µM	0	-
COCCCNC(=O)c1nn(C)c2c1CS(=O)(=O)c1ccccc1-2	-	0	0	-	0	0
CCc1c(C)nc2nncn2c1Nc1ccc(C)c(F)c1	0	0	0	-	0	0
Cn1nnnc1Sc1ncnc2scc(-c3cccc(C(F)(F)F)c3)c12	-	-	-99.4	-	-	-
COc1cc2nc(N3CCCN(C)CC3)nc(N(C)C)c2cc1OC	-	0	-	-	-	0
COc1ccc(S(=O)(=O)Nc2ccc3c(c2)N(C(C)=O)CCC3)cc1OC	0	0	0	0	0	0
COc1ccccc1Nc1nc(NCC2CCCO2)c2ccccc2n1 (stereo not drawn)	?	0	?	10µM	?	0
O=C(CN1c2ccc(Br)cc2-c2ccccc2S1(=O)=O)N1CCCCC1	?	0	0	-	0	0
Cc1ccc(Nc2nc(-c3ccc(S(=O)(=O)N4CCOCC4)cc3)cs2)cc1Cl	?	?	-73.8	0	0	?
CC(=O)c1ccc(N2C(=O)N(Cc3ccc(F)cc3)c3ccccc3S2(=O)=O)cc1	-	0	0	-	0	0
COc1ccc(CN(Cc2ccccc2)C(=O)C2CC2)cc1COc1ccc(NC(C)=O)cc1	-	0	-	-	-	0
SMILES	MARV entry inh	VACV mCherry inh	HCMV inh	HCV inh	LASV entry inh	VACV Venus inh
COc1ccc(C(=O)Nc2ccc(S(=O)(=O)N(C)c3ccccc3)cc2)cc1	?	0	-68.9	12.6µM	?	0
COc1ccc(C2CC2/C(=N/O)c2ccccn2)cc1 (stereo not drawn)	0	?	0	0	0	0
Cc1cccc(/C=C/c2nc3ccccc3c(=O)n2Cc2ccccc2)c1	?	0	-83	?	?	0
Cn1c(=O)c2c(nc(CN3CCc4ccccc4C3)n2Cc2ccc(Cl)cc2)n(C)c1=O	0	0	0	0	0	0
Cc1c(Br)cccc1NC(=O)C1(C)CCN1C(C)C (stereo not drawn)	-	0	-80.4	-	-	0
Cc1occc1C(=O)N/N=C/c1ccc(OCc2ccccc2)cc1	-	-	0	?	-	-
CCOc1ccc2c(c1)-c1c(ssc1=S)C(C)(C)N2C(=O)c1ccco1	5.17µM	?	0	10µM	?	0
CSc1nc(Nc2ccc(Cl)cc2)c(C#N)c(=O)[nH]1	0	0	0	0	0	0
COc1ccccc1-c1nc(C#N)c(N2CCCCCC2)o1	?	-	?	?	0	-
COc1ccccc1NC(=O)C1=C(C)Nc2c(C(=O)Nc3ccc(F)cc3)cnn2C1c1cccc([N+](=O)[O-])c1 (stereo not drawn)	-	0	0	-	0	0
CC(=O)N/C(=N\c1nc(C)cc(C)n1)Nc1ccc(NC(C)=O)cc1	0	-	-	-	-	-
CN1C(=O)C(C(Nc2ccccc2)c2ccc(F)cc2)c2ccccc21 (stereo not drawn)	-	-	0	-	-	-
CC1(C)CC(=O)/C(=C\c2cccc([N+](=O)[O-])c2)C(C)(C)N1	?	?	-86	0	?	0
CN1CCN(C2=Nc3cc(Cl)ccc3Nc3ccccc32)CC1	13µM!	0	?	0[8.37 µM]	0	0
COc1ccc(Cn2c(C(=O)O)c(CNCCc3cc(OC)ccc3OC)c3ccc(C)cc32)cc1	-	0	-105	-	?	0
COc1cccc(NC(=O)Cn2c(=O)ccc3cc(S(=O)(=O)N4CCC(C)CC4)ccc32)c1	-	0	0	-	?	0
COc1ccc(N(CC(=O)NC2CC3CCC2C3)S(=O)(=O)c2ccc(C)c([N+](=O)[O-])c2)cc1 (stereo not drawn)	?	?	0	2.82µM	0	0
Cn1nnnc1Sc1ncnc2scc(-c3ccccc3C(F)(F)F)c12	-	-	-82.5	-	-	-
COc1ccc(N2CCN(C(=O)c3cccnc3SCc3cccc(Br)c3)CC2)cc1	?	0	0	?	13µM	0
Cc1ccc(CC(=O)Nc2nccs2)cc1	-	-	-67	0	-	-
CC(C)[C@@H](CO[Si](C)(C)C(C)(C)C)N1CC=CS1(=O)=O	-	-	-	-	0	-
Cc1ccc(-c2nc(C#N)c(NCC3CCCO3)o2)cc1 (stereo not drawn)	0	0	0	0	-	0
CCOc1ccc(/C=C/C2=CC(C)(C)NC(=S)N2)cc1	0	?	-94	?	0	?
COc1ccc(C(=O)c2cnc3ccccc3c2-c2ccccc2)cc1	?	-	?	13µM	0	-
COC(=O)c1cc(O)cc(OC)c1C(=O)c1c(O)cc(C)cc1O	-	0	0	0	-	0
OC(COC(c1ccc(Cl)cc1)c1ccc(Cl)cc1)CN1CCCC1 (stereo not drawn)	?	-	0	5.6µM	?	-
CCOc1cc(S(=O)(=O)Nc2ccccc2CC)ccc1Cl	0	0	0	10µM	0	0
CC1=CC(C)(C)N2C(=O)C3(C(C#N)=C(N)Oc4cc(C)oc(=O)c43)c3cc(C)cc1c32 (stereo not drawn)	0	-	0	0	0	-
O=[N+]([O-])/C=C/c1cn(Cc2ccc(F)cc2)c2ccccc12	7.3µM	?	?	8.9µM	?	0
